Measurements reported in ChEMBL document CHEMBL3988442, “University of Dundee, Small-Polar-MMV Screening Library” (2021).
Among all 38,000 compounds or so, about 1,200 (3.2%) showed an effect of 50% or more. The median lay at about -58%. What follows is part of a selection rich in strong results, with near analogues and random picks from the rest.

What follows are molecules tested on Plasmodium falciparum (assay: Calibr Malaria Delayed Death Assay SOP). Conditions: concentration 4.99e-06 (unit not given; other assays of the set use mol/L).
Assay type: functional, organism-based
Set-up: scale not given: in the data most compounds retested in dose-response had high values

SMILES | Percent Effect [%]
O=C(Cc1ccc2c(c1)CCC2)NC1CCN(Cc2ccccc2)CC1 | 27.79
O=S(=O)(c1ccc(F)cc1Cl)N1CCCC1c1ccncc1 (stereo not given) | -22.12
Cc1sc2nc(CCN)nc(N3CCC(N4CCCC4)CC3)c2c1C | 84.16
CCCc1nc(N2CCCC(CCOC)C2)c2cnn(C)c2n1 (stereo not given) | -84.44
Cc1cc(N2CCOCC2)ccc1NC(C)c1nc(C(C)C)no1 (stereo not given) | -4.816
CN(C)C(=O)c1nn(C)c2c1CN(Cc1ccoc1)C2 | -66.64
O=C(CCc1nnc2ccccn2c1=O)NCc1ccco1 | -46.43
COc1ccc(CN(Cc2cncn2C)CC2CCCO2)cc1.O=C(O)CC(O)(CC(=O)O)C(=O)O (stereo not given) | -5.826
CC1=N[C@@]2(CC[C@@H]3CN(Cc4ccccc4F)C[C@@H]32)C(=O)N1CC1CC1.O=C(O)C(F)(F)F | 66.32
O=C1NCCCCC1Sc1ccccc1F (stereo not given) | -25.7
CC(C)Nc1nc(-c2ccccc2)nc2c1CCN(C(=O)C1CC1)CC2.O=C(O)C(F)(F)F | 24.24
Cc1ccc(CN2CC[C@H]3CO[C@H](CN4CCCC4)[C@H]3C2)o1.O=C(O)C(F)(F)F.O=C(O)C(F)(F)F | 27.44
CC(NCc1ccc(F)cc1)c1ccc2[nH]c(=O)[nH]c2c1 (stereo not given) | -45.16
CC(C)n1ncc2c1NC(=O)CC21C(=O)Nc2c(Cl)ccc(Cl)c21 (stereo not given) | 83.19
CCc1ncc(C(=O)N(C)CCc2nc3cc(OC)ccc3[nH]2)cn1 | -128
CN(C)CC(=O)N1CCc2sc(C(=O)NCC3CC3)cc21.O=C(O)C(F)(F)F | -49.99
O=C(CCc1ccccn1)N1CCCC(N2CCNC2=O)C1 (stereo not given) | -153
CCc1noc(CN(Cc2cccs2)C2CC2)n1 | -139.3
CN(C)c1nc(N)nc(CN2CCC(c3nc4ccccc4o3)CC2)n1 | 8.177
CC(=O)N1CCC(NCc2cccnc2N(C)Cc2ccccc2)CC1 | -58.67
CN(C)C(=O)N1CCCC2(CCN(Cc3ccc(Cl)c(F)c3)C2)C1 (stereo not given) | 40.95
Cc1noc(C)c1CN1C[C@@H]2CCCO[C@@H]2[C@H](Nc2ccccn2)C1.O=C(O)C(F)(F)F.O=C(O)C(F)(F)F | -37.64
O=C(O)C(F)(F)F.O=C(O)C(F)(F)F.O=S1(=O)c2ccccc2C2(CCN(Cc3cccnc3)C2)N1CC1CC1 (stereo not given) | -8.635
O=C(CCC(=O)NCc1cccc(Br)c1)NCCN1CCCC1 | -111.7
Cc1nn(C)c2nc(N3CCNC(=O)C3Cc3ccccc3)sc12 (stereo not given) | -89.32

SMILES | Percent Effect [%]
COCCN1C[C@H]2CCC[C@@H](CNc3ncccn3)[C@H]2C1.O=C(O)C(F)(F)F.O=C(O)C(F)(F)F | 19.85
NC(=O)C1CN(Cc2c(O)ccc3oc4c(c23)CCCC4)CCO1 (stereo not given) | -24.38
Cc1ccc(NC(C(N)=O)c2ccc(F)cc2)cc1 (stereo not given) | -42.35
Cc1cc(C)c(-n2cccn2)c(CN2CCOCC(CN(C)C)C2)c1 (stereo not given) | 34.59
OC(CNc1nc(C2CCCC2)nc2c1CCNCC2)C(F)(F)F (stereo not given) | 63.72
CCN1CCN(C2CCN(Cc3ncc(C(C)(C)C)o3)CC2)C1=O | 51.71
CN1CCN(c2ccccc2NC(=O)NCC[S+](C)[O-])CC1 (stereo not given) | -127.8
CC(C)n1nc(CN(C)C)c2c1CN(CC1CC1)CC2.O=C(O)C(F)(F)F.O=C(O)C(F)(F)F | -96.94
CN(Cc1ccncc1)C1COC2(CCN(Cc3ccco3)CC2)C1.O=C(O)C(F)(F)F.O=C(O)C(F)(F)F.O=C(O)C(F)(F)F (stereo not given) | -70.95
CN(Cc1nnc(C2CC2)n1C)S(=O)(=O)c1ccccc1F | -15.64
CC(C)c1nn(C)c(N2CCOCC2)c1CNCc1cscn1 | -74.61
CO[C@@H]1CCN(Cc2nccs2)C[C@@H]1Cc1ccccc1.O=C(O)C(F)(F)F | -15.24
O=C(CCc1ccco1)NS(=O)(=O)N1CCOc2ccccc21 | -129.3
Cc1nc2ccccc2nc1CN1CCCC1c1c(C)nn(C)c1C (stereo not given) | 56.82
Cc1cc(C)n(CC2CCCN2CC(=O)N(C)CCC#N)n1 (stereo not given) | -49.25
O=C(NCCc1cccc(F)c1)c1nc2c(s1)CCCN2C(=O)C1CC1 | -105
Cc1cc(C)n(CCCN(C)C(=O)C2COc3ccccc3C2)n1 (stereo not given) | -44.86
CCOC(=O)N1CCc2ccccc2C12CCNCC2.Cl | 52.81
CN1CCN(Cc2ccccc2CNC(=O)c2ccc(Br)cc2)CC1 | 45.05
COC(=O)CNC(=O)C(C)Oc1ccccc1C(F)(F)F (stereo not given) | -63.42
O=C(COc1ccccc1Br)N1CCOc2ccncc21 | -65.13
Cc1nccn1-c1ccc(=O)n(CCNC(=O)c2ccccn2)n1 | -133.3
N#Cc1cccc(OCCN2CCCC2C(=O)N2CCSCC2)c1 (stereo not given) | 50.57
CC(C)NC(=O)[C@@H]1CC[C@@H]2[C@@H](CCN2Cc2cn(C)c3ccccc23)O1.O=C(O)C(F)(F)F | 76.85
CN1C[C@H](O)[C@]2(CCN(C(=O)NCc3ccccc3)C2)S1(=O)=O | -19.04
